# From PubChem BioAssay (NCI)
# About 83,000 compounds went through this panel and 20% of them were active in at least one assay; those are over-represented in the sample as a whole.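 96-well plates, one dose, 48 hours. Percent growth reported; active if below 10.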 Unmarked numbers belong to inactive results. The source made the active and inactive calls.
# Experiments:
# Experiment in all cases: NCI-60 one-dose screen, 48 h (100 = growth as untreated, 0 = no growth, -100 = all killed)
# Conditions in all cases: 10 µM unless noted
# [1] = test system: NCI-H23 lung
# [2] = test system: NCI-H226 lung
# [3] = test system: NCI-H322M lung
# [4] = test system: HOP-62 NSCLC
# [5] = test system: NCI-H460 lung
# [6] = test system: HOP-92 NSCLC
# [7] = test system: NCI-H522 lung
# [8] = test system: A549/ATCC NSCLC
# [9] = test system: 786-0 renal
# [10] = test system: COLO 205 colon
# [11] = test system: DU-145 prostate
# [12] = test system: MALME-3M melanoma
# [13] = test system: MDA-MB-231 breast
# [14] = test system: RXF 393 renal
# [15] = test system: SF-268 CNS
# [16] = test system: SF-295 CNS
# [17] = test system: SF-539 CNS
# [18] = test system: UACC-257 melanoma
# [19] = test system: M14 melanoma
# [20] = test system: K-562 leukemia
SMILES,growth [1],growth [2],growth [3] [%],growth [4] [%],growth [5],growth [6] [%],growth [7],growth [8] [%],growth [9],growth [10],growth [11] [%],growth [12],growth [13],growth [14],growth [15] [%],growth [16],growth [17],growth [18] [%],growth [19],growth [20] [%]
COc1ccc(/C=C/C(=O)Nc2cc(/C=C\c3cc(OC)c(OC)c(OC)c3)cc(OC)c2OC)cc1OC,0.824% (active),37.6%,42.3,33.9,17.5%,46.2,-21.3% (active),40,23%,11.2%,53.2,32.8%,52%,-5.89% (active),31.5,4.33% (active),28.6%,50.7,5.78% (active),–
O=C(NNc1nc2c(F)cccc2n2cccc12)c1cnccn1,24.8%,31.7%,25.5,30.2,11.6%,67.4,2.24% (active),15.7,27.4%,-4% (active),26.2,18.3%,31.7%,37.5%,30.6,8.17% (active),-0.386% (active),16.2,3.21% (active),–
COc1cc(NCCCCCNC(C)(C)C)c2ncccc2c1,93.1%,86.5%,93.3,92.7,111%,79.4,67.8%,88.1,95.6%,110%,112,107%,89.8%,97.4%,105,77.5%,99.7%,133,104%,–
Nc1c(S(=O)(=O)O)cc2c3c(cccc13)C(=O)OC2=O,94.9%,105%,107,93.9,105%,90.7,104%,116,102%,111%,140,112%,103%,131%,109,117%,100%,78.8,102%,–
Cn1cc(-c2nc(-c3c[nH]c4c(Cl)nccc34)cs2)c2cc(F)ccc21,104%,95.5%,102,88.5,98.3%,98.2,90.2%,74.5,94.7%,99.8%,97.4,120%,100%,106%,114,105%,107%,70.2,99.9%,–
CN1CCC(=C(c2ccccc2)c2ccccc2)C(c2ccccc2)C1 (stereo not drawn),88.1%,96.3%,96.7,101,103%,82.8,85.2%,90.8,95.1%,83%,104,104%,94.8%,88%,97.8,99.3%,101%,105,112%,106
COc1ccc2c(c1)oc1c(C)c3c(c(C)c12)C(=O)N(N)C3=O,50.4%,-11.6% (active),32.3,14.8,8% (active),29,49.5%,24.1,-39.6% (active),39.5%,27.9,-5.47% (active),-4.83% (active),28.5%,39.8,12%,-6.28% (active),40.5,13.9%,–
OCc1cnc2ccccc2c1NC1CCCCCC1,77.4%,80.4%,89.3,95.8,93.1%,83.6,61.7%,84.6,101%,110%,97.7,102%,81.3%,103%,101,86.4%,102%,94.5,91.4%,–
